# Sampled rows, rich in hits. Any-hit rate of the full collection: about 10%.
# Six1-Eya2 blk: blocks human Six1 binding to Eya2; Q15475+O00167; AlphaScreen GST-Six1/His-Eya2 binding, biochemical; active compounds read low; activity change, % (test concentration not listed); hit rate 0.56% among 360,000; in the data active = activity change below about -65%; inconclusive = mostly about -30% to -63%; also: % is scaled to controls: 0 for no effect and ±100 for the full control effect
#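 GST-Six1 + His-Eya2 (5X stock: 250/500 nM); Tris pH 8.0, 300 mM NaCl, 0.05% BSA, 0.02% Tween 20; GSH donor/Ni acceptor beads; 1 h 37 °C dark; AlphaScreen readout.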
# CtBP-E1A blk: CtBP/E1A binding inhibition; activity change, % (no concentration beside the values); AlphaScreen GST-E1A/His-CtBP binding, 1536-well; active compounds read low; hit rate 0.49% among 340,000; in the data active = activity change below about -65%; inconclusive = mostly about -30% to -63%; also: % is scaled to controls: 0 for no effect and ±100 for the full control effect
#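 AlphaScreen with 125 nM GST-E1A and 125 nM His-CtBP (5X stocks) in Tris pH 8.0, 300 mM NaCl, BSA, Tween 20, TCEP. Compounds preincubated 2 h at 37 deg C, then glutathione donor/nickel acceptor beads added for 1 h at 37 deg C in dark.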
# JMJD2A Tudor inh: JMJD2A Tudor domain (human) inhibition; Potency, µM (titrated, usually from 114 µM), without a hit: at the highest dose activity change, negative = inhibition, usual class: inhibitors; hit rate 4.4% among 390,000; AID 504339; AlphaScreen JMJD2A-Tudor / H3K4me3 peptide binding; also: potency is read from the fitted curve at half-maximal effect; % is scaled to controls: 0 for no effect and ±100 for the full control effect; nearly all actives have a fitted effect of over 50% in size
# G9a block: blocks human histone lysine methyltransferase G9a | Potency, µM (top dose mostly 102 µM), for inactives: at the highest dose activity, negative = inhibition, most hits filed as inhibitors | hit rate 8.8% among 350,000 | AID 504332 | G9a H3K9 monomethylation, AlphaScreen, 2 h | Q96KQ7; also: potency is read from the fitted curve at half-maximal effect; % is scaled to controls: 0 for no effect and ±100 for the full control effect; nearly all actives have a fitted effect of over 75% in size
# Target sequence (Q96KQ7 913-1193 limits assumed): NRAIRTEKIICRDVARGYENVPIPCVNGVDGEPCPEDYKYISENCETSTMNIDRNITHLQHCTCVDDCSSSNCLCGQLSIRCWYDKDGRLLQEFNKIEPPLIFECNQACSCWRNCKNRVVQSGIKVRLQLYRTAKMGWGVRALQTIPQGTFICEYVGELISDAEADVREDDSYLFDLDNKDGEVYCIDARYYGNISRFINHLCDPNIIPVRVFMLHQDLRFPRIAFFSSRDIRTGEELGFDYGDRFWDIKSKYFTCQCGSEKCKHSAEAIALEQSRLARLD
#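 Methyltransferase reactions run at room temperature for 2 h (20 nM enzyme, 500 nM biotin-H3K9 peptide, 20 uM SAM) after a 15 min compound preincubation; product detected by AlphaScreen beads and anti-H3K9me1 antibody.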
# HP1b chromo inh: HP1-beta chromodomain-methylated histone interaction inhibition; P83916; AlphaScreen HP1-beta / biotin-H3K9me3 peptide binding; Potency, µM (doses to about 114 µM), for inactives: at the highest dose activity change, negative = inhibition, hits mostly inhibitors; hit rate 0.56% among 390,000; also: potency is read from the fitted curve at half-maximal effect; nearly all actives have a fitted effect of over 70% in size
# Target sequence (P83916 whole entry, looked up): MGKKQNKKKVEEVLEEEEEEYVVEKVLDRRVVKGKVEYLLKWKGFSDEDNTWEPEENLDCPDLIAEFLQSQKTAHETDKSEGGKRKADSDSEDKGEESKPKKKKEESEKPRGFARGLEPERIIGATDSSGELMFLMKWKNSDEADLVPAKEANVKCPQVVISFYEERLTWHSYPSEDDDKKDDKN
#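 AlphaScreen: HP1-beta (50 nM) preformed 30 min with biotin-H3(1-18)K9me3 peptide (50 nM) in PBS pH 7.4, 0.01% Tween-20. Compound added for 30 min at RT, then streptavidin donor/nickel chelate acceptor beads (10 ug/mL) for 30 min.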
# BAZ2B block: blocks human BAZ2B; Q9UIF8; Potency, µM (doses to about 114 µM), for inactives: at the top dose activity change, negative = inhibition, most hits filed as inhibitors; AlphaScreen BAZ2B-H3K14Ac peptide displacement; hit rate 4.4% among 360,000; AID 504333; also: potency is read from the fitted curve at half-maximal effect; % is scaled to controls: 0 for no effect and ±100 for the full control effect; nearly all actives have a fitted effect of over 60% in size
#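 AlphaScreen displacement of biotin-H3(5-23)K14Ac peptide (50 nM final) from BAZ2B (50 nM final) in PBS pH 7.4, 0.01% Tween-20; complex preformed 30 min RT, then compounds (top 110 uM) 30 min RT, beads 20 min dark.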
# The depositor's hits bear a star; u = inconclusive; x = no result shown; ! = not active in a repeat; [ ] = dose if it differs, or a comment. Unless noted, calls follow the shape of the dose curve; as a rule, active = well fitted inhibition curve with a large enough effect; inconclusive = small, poorly fitted or top-dose-only effect; inactive = no such curve, though single readings can be large or run the other way.
SMILES,Six1-Eya2 blk,CtBP-E1A blk,JMJD2A Tudor inh,G9a block,HP1b chromo inh,BAZ2B block
COc1ccc(NS(=O)(=O)c2cc(OC)ccc2NC(=O)c2cc(C)oc2C)cc1,-20,-4,u,79µM*,-16%,-6%
NCCCCNCCCN,1,5,-1%,11µM*!,38%,7%
Cc1cc(C)n2nc(SC(C)C(=O)N(C)c3ccccc3)nc2n1 (centres undefined),-2,13,1%,-6%[2.33 µM],40%,9%
Cc1ccc(C(=O)CNc2ccccc2C)cc1,5,6,-13%,u,14%,-6%
CCC(C)CCCCC(=O)NC(CCN)C(=O)NC(C(=O)NC(CCN)C(=O)NC1CCNC(=O)C(C(C)O)NC(=O)C(CCN)NC(=O)C(CCN)NC(=O)C(CC(C)C)NC(=O)C(Cc2ccccc2)NC(=O)C(CCN)NC1=O)C(C)O (centres undefined),x,x,x,-43%[2.33 µM],x,x
C[C@H](NC(=O)OC(C)(C)C)c1nnc(SCc2c(F)cccc2Cl)o1,x,x,-4%,2%[59 µM],45%,89µM*
Cc1cc2nn(-c3ccccc3)nc2cc1NC(=O)Cc1ccc(Cl)cc1,x,x,-9%,14µM*,29%,-20%
c1ccc(CNc2nc(N3CCN(Cc4ccccc4)CC3)nc3ccccc23)cc1,-11,-16,-34%,u,-2%,50µM*
Cc1ccc(OCC(=O)OCc2cc(=O)n3ccsc3n2)cc1C,x,x,5%,4%[59 µM],28%,1%
COCCn1c(C)cc(O)c(C(c2ccccc2F)N2CCN(c3ccccc3)CC2)c1=O (centres undefined),x,x,-3%,u,36%[57 µM],-2%
COc1ccc(/C=N/NC(=O)CN2CCCC2)cc1,-1,x,-16%,3%,34%,-4%
O=C(CSc1nnc(-c2cccs2)o1)NCC1CN(Cc2ccccc2)CCO1 (centres undefined),-2,1,-27%,3.5µM*,10%,56µM*
COC(=O)C1=C(C)NC(C)=C(C(=O)OC)C1c1ccc(-c2cccc([N+](=O)[O-])c2)o1,-2,x,u,79µM*,13%,-26%
Cc1ccc2c(c1)-c1onc(C(=O)N3CCN(c4cc(Cl)ccc4C)CC3)c1CO2,x,x,-24%,7%[59 µM],8%,2%
COc1cccc(NC(=O)CCCCCn2nnc3ccccc3c2=O)c1,-10,0,-8%,-2%,26%,-3%
CN(CCNC(=O)c1ccc(CS(=O)(=O)c2c(Cl)cccc2Cl)o1)CCc1ccccc1,-4,-4,-29%,u,21%,-26%
CCN1CCN(C(c2ccc(SC)cc2)c2c(O)cc(C)n(Cc3ccco3)c2=O)CC1 (centres undefined),x,x,79µM*,u,-13%[57 µM],-13%
C/C(=N\Nc1nc(C)c(C)s1)c1ccc([N+](=O)[O-])cc1,-15,-3,u,18µM*,u,35µM*
O=C(Cn1c(=O)n(-c2ccccc2)c(=O)c2ccc(C(=O)NCc3ccc4c(c3)OCO4)cc21)Nc1ccc(Br)cc1F,x,x,6%,1%[59 µM],35%,x
NC(=S)Nc1cccc2cnccc12,11,-4,-7%,-7%[59 µM],25%,-2%
COc1ccc(NC(=O)Nc2ccc3c(c2)C(=O)N([C@H](C)CO)C[C@@H](C)[C@@H](CN(C)C(=O)C2CCCCC2)OCCCC[C@H](C)O3)cc1,-15,23,x,x,x,x
Cc1ccc(NC(C)c2cc(Cl)ccc2O)cc1 (centres undefined),-16,-14,u,-38%[59 µM],-29%,50µM*
CCOC(=O)c1c(NC(=O)c2ccc(C)c(C)c2)sc2c1CCCCC2,x,x,15%,16%[59 µM],49%,9%
CCCc1cc(=O)[nH]c(SCC(=O)c2cc(C)n(C3CC3)c2C)n1,-14,-5,-29%,x,-11%,u
COc1cccc(/C=C/C(=O)OCC(=O)Nc2cccc(S(=O)(=O)NC3=NCCCCC3)c2)c1,-17,-76*,-15%,x,-4%,x
SMILES,Six1-Eya2 blk,CtBP-E1A blk,JMJD2A Tudor inh,G9a block,HP1b chromo inh,BAZ2B block
CC(C)(C)c1cc[n+](/C(C(=S)Nc2ccccc2F)=C(/[O-])c2ccc3c(c2)OCCO3)cc1,2,6,u,u,-21%,35µM*
c1ccc2c(c1)ccc1nnnn12,1,-2,-3%,x,-8%,x
COc1ccc(N2C3=C(CC4=C2CCCC4=O)C(=O)CCC3)cc1,-26,-5,56µM*,u,-52%,-28%
CCOc1ccc(N2C(=O)CC(SCCN)C2=O)cc1 (centres undefined),7,3,-29%,18µM*,23%,-32%
Cc1ccc(NC(=O)Cn2nc(C(=O)O)c3ccccc3c2=O)cc1S(=O)(=O)N1CCCCCC1,-10,0,-11%,x,28%,x
CCN(CC)CCC(c1cc(OC)c(OC)c(OC)c1)c1c(OC)cc(OC)c2c1OC(=O)CC2c1ccc(N(C)C)cc1 (centres undefined),x,x,32µM*,x,-33%,x
O=[N+]([O-])c1ccc(Cl)cc1NCc1cccnc1,-10,-2,-25%,x,u,x
Cc1cc(C)c2c(N)c(C(=O)N3CCc4ccccc4C3)sc2n1,7,x,1%,71µM*,99%,-15%
COc1ccc2nc(C)cc(SCC(=O)N/N=C/c3ccc(O)c(O)c3)c2c1,-72*,-72*,-30%,35µM*,-5%,u
Cc1ccc(C(=O)Nc2cccc(-c3nc4cccnc4s3)c2C)cc1,x,x,-32%,-20%[59 µM],-14%,-9%
CCOC(=O)C1CCCN(S(=O)(=O)c2ccc3c(c2)CCN3C(=O)CC)C1 (centres undefined),x,x,-8%,1%[59 µM],26%,-16%
CC(=O)c1ccc(-c2ccc(C(=O)Nc3nc(-c4ccccn4)cs3)o2)cc1,-69*,-79*,-34%,x,-3%,x
CN(C)c1ccc(C(CNC(=O)c2ccccc2Cl)N2CCCC2)cc1 (centres undefined),x,x,-24%,u,-3%,-27%
CNC(=O)C1CC(=O)N(c2ccc(OCC(=O)Nc3ccc(F)cc3)cc2)C1 (centres undefined),11,-9,-28%,x,-19%[57 µM],x
CCn1c2ccccc2c2cc(CN3CCN(Cc4ccccc4C)CC3)ccc21,x,x,5.6µM*,1.8µM*,u,56µM*
CCN(CC)CCN(C(=O)c1ccc(S(=O)(=O)N(C)C2CCCCC2)cc1)c1nc2ccc(OC)cc2s1,-2,-1,u,u,30%,-38%
CCCc1nnc(SCC(=O)Nc2nccs2)o1,-27,u,6%,-2%,29%,-10%
CCCCC[C@H](C)N1C[C@@H](COCc2ccccc2)Oc2cc(N3CC[C@H](O)C3)ccc2S1(=O)=O,1,-10,x,x,x,x
C#CCOCCOCCOCCNc1nc(N2CCN(C(=O)CCCCCCCCCCNC(=O)[C@H](CCCCN)n3cc(C)nn3)CC2)nc(N2CCN(C(=O)CCCCCCCCCCNC(=O)[C@@H]([C@H](C)O)n3cc(C)nn3)CC2)n1,-3,-8,56µM*,-4%[2.33 µM],-22%,-37%
CCCCn1cc(S(=O)(=O)c2ccc(C)c(C)c2)c(=O)c2cc(F)c(N(CC)CC)cc21,x,x,-13%,5%[59 µM],10%,3%

# High-throughput results (PubChem BioAssay)
